From PubChem BioAssay (NCI)
About 79,000 compounds went through this panel and 15% of them were active in at least one assay; those are over-represented in the sample as a whole. Values without a mark were called inactive. The source made the active and inactive calls. Cut-off read from the data, not from the text of the source: active = growth inhibition above about 70%; inactive = the rest.

experiment: NCI Yeast Anticancer Drug Screen. Data for the sgs1 mgt1 strain (AID 161);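 note: 0% = growth of cultures given vehicle only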; settings: S. cerevisiae sgs1 mgt1 strain, at 50.0 µM, active compounds read high
Experimental: Growth inhibition of yeast strains with defined genetic alterations is measured as a screen for potential anti-cancer activity. Selected strains with alterations in DNA damage repair or cell cycle control were exposed to compounds and growth inhibition was measured relative to vehicle treated controls. The strain used in this assay is sgs1 mgt1

Row | Compound | growth inhibition
1 | COC(=O)C(=[N+]=[N-])C(=O)c1ccc([N+](=O)[O-])cc1 | 40.1%
2 | O=C(Nc1c(C(=O)NC2CCCCC2)[nH]c(=O)[nH]c1=O)c1ccc(Cl)cc1 | -19.4%
3 | CCCCCCCCCOc1ccc2ccccc2c1 | 22.4%
4 | Cc1cc2c(C(C)C)c(O)c(O)c(C=Nc3ccc(N=Nc4ccccc4)cc3)c2c(O)c1-c1c(C)cc2c(C(C)C)c(O)c(O)c(C=Nc3ccc(N=Nc4ccccc4)cc3)c2c1O | -6.3%
5 | O=C(Nc1ccccc1C(=O)O)C(=O)C(C(=O)c1ccccc1-c1ccccc1)C1OC(=O)c2ccccc21 (stereo not given) | 4.2%
6 | COc1cc2c(cc1OC)C1CC(CC(N)=O)(C(N)=O)CCN1CC2 (stereo not given) | 14.6%
7 | CCOC(=O)NNC(=O)NC12CC3CC(CC(C3)C1)C2 | 5.6%
8 | c1ccc2c(-c3ccncc3)c3ccccc3cc2c1 | 9.45%
9 | Nc1nc(N)c2c(n1)Nc1ccc(Cl)nc1S2 | 89.1% (active)
10 | COCCOCCOCCC(=O)NC1CC2CCC1(C)C2(C)C (stereo not given) | 8.2%
11 | O=[N+]([O-])c1ccc(C2=NOC3COC4C=CC=CC4OCC23)cc1 (stereo not given) | 11.1%
12 | FC(F)(F)C(F)(F)C(F)(F)c1nc(C(F)(F)C(F)(F)C(F)(F)F)nc(C(F)(F)C(F)(F)C(F)(F)F)n1 | 31.5%
13 | COc1cc(C(c2ccc3c(c2)OCO3)C2SCCCS2)cc(OC)c1OC (stereo not given) | 21%
14 | COc1cc(NS(=O)(=O)c2ccc(C)cc2)c2nccnc2c1 | 18.6%
15 | CC(C)(C)NC(=O)NCc1ccc(Cl)cc1 | -12.1%
16 | C/C(CC(=O)Nc1cccc([N+](=O)[O-])c1)=N\NC(=O)CC#N | 0.55%
17 | Cc1cc(C(=O)c2ccccc2)ccc1[N+](=O)[O-] | -7.35%
18 | CC1=CC2C3C(=O)OC(=O)C3C1C(Cc1ccccc1)N2C (stereo not given) | 10.6%
19 | CN(C)CCCNC(=O)N/N=C\c1cccc2ccccc12 | -17.4%
20 | CC(=O)NC1C(OCC(=O)NC(C)C(=O)NC(CCC(=O)NCCCCCNc2ccc([N+](=O)[O-])c3[nH]c4ccccc4c(=O)c23)C(N)=O)C(O)C(CO)OC1(C)OCc1ccccc1 (stereo not given) | 1.05%

Row | Compound | growth inhibition
21 | COc1ccccc1C(=O)N/N=C/c1ccccc1Cl | 32.4%
22 | CCOC(=O)c1nc2c([nH]1)c(=O)n(C)c(=O)n2C | 2.3%
23 | CCCC1C(C#N)(C#N)C(C#N)=C(N)C1(C)C(C)=O (stereo not given) | -18.7%
24 | CCCC(=O)Oc1ccc(Cl)cc1 | 1.35%
25 | Cc1cc(OCCN(C)C)cc(C)c1Cl | 25.1%
26 | CCCCCC(CCCC)OC(=O)Nc1ccccc1 (stereo not given) | 10%
27 | C/C(=N/NC(N)=O)C1c2ccccc2Cc2ccccc21 | 4.85%
28 | CC1(c2ccccc2)CC(c2cccc([N+](=O)[O-])c2)=NO1 (stereo not given) | 36.9%
29 | NCCNCc1ccncc1 | -58.5%
30 | CON(C)S(=O)(=O)c1ccc(Cl)cc1 | -4.15%
31 | CN(C)CCCNC(=O)CCNC(=O)c1cc(NC(=O)c2cc(NC(=O)c3cc(NC(=O)c4nccn4C)cn3C)cn2C)cn1C | -17.2%
32 | O=c1[nH]n2c(=O)cc[nH]c2c1-c1nnns1 | -36.1%
33 | O=C(/C=C/c1ccccc1)NC(=S)Nc1ccc(F)c([N+](=O)[O-])c1 | 7.85%
34 | CC(=O)N(C)c1ccc(NC(=S)NC(=O)c2cccc([N+](=O)[O-])c2)cc1 | 6.9%
35 | COc1ccc(C2C(Cl)C(=O)N2n2cnc3ccccc3c2=O)cc1OC (stereo not given) | 0.1%
36 | COC(=O)C1(CC(=O)c2ccc(Cl)cc2Cl)NC(=S)NC(=O)C1C#N (stereo not given) | -8.2%
37 | CCc1ccccc1NC(=O)C1=C(C)NC(C)=C(C(=O)Nc2ccccc2CC)C1c1ccc2c(c1)OCO2 | -2.4%
38 | NC(=O)C1C[C@@H](O)CN1C(=O)c1ccc2c(c1)OCO2 (stereo not given in full) | -24.6%
39 | Cc1c([N+](=O)[O-])cc2c(c1[N+](=O)[O-])C(=O)c1ccccc1-2 | 8.5%
40 | ClC(=Nc1ccccc1)c1cc(N2CCOCC2)ccn1 | 13.3%
